Data as given in PubChem BioAssay (NCATS).
Several values for one entry are separate records, joined by “and”; a condition that tells them apart may be missing. Equal entries are not always repeated. Inconclusive results are not listed. A call without a number means that no potency is given here. A number with no mark means an inactive call. Activity calls are given as the source filed them. The call rests on the fitted dose curve; in most records, active means well fitted curve in the direction sought with a large enough effect; inconclusive means small, poorly fitted or top-dose-only effect, or another doubt; inactive means no such curve, though single readings can be large; an effect the other way counts as inactive or inconclusive.

Legend:
[1] = Quantitative highthroughput screen to assess conditional lethalithy of NOMO1 cells grown in RPMI1640 with untreated serum (RPMI+s) (AID 1963876); further: nearly all actives have a fitted effect of over 35% in size
In short: (§1)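 Each medium arm—HPLM with 10% dialyzed FBS, or RPMI1640 with 5 mM glucose and 10% untreated or dialyzed FBS—was screened against an 11-point, 3-fold compound titration for 48 h at 37 °C, with CellTiter-Glo luminescence as endpoint.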

[2] = Quantitative highthroughput screen to assess conditional lethalithy of NOMO1 cells grown in RPMI1640 with dialyzed fetal bovine serum (RPMI+ds) (AID 1963877); further: nearly all actives have a fitted effect of over 30% in size; on viability: series mostly up to about 46 µM
In short: as §1

[3] = Quantitative highthroughput screen to assess conditional lethalithy of P12 Ichikawa cells grown in Human Plasma-Like Medium with dialyzed fetal bovine serum (HPLM+ds) (AID 1963879); settings: Potency: viability; further: nearly all actives have a fitted effect of over 35% in size; on viability: series mostly up to about 46 µM
In short: as §1

[4] = Quantitative highthroughput screen to assess conditional lethalithy of P12 Ichikawa cells grown in RPMI1640 with dialyzed fetal bovine serum (RPMI+ds) (AID 1963880); settings: Potency: P12-Ichikawa viability; further: nearly all actives have a fitted effect of over 35% in size
In short: as §1

[5] = Quantitative highthroughput screen to assess conditional lethalithy of P12 Ichikawa cells grown in RPMI1640 with untreated serum (RPMI+s) (AID 1963881); settings: Potency: viability; further: nearly all actives have a fitted effect of over 35% in size; on viability: series mostly up to about 46 µM
In short: as §1

[6] = Quantitative highthroughput screen to assess conditional lethalithy of SEM cells grown in RPMI1640 with unreated serum (RPMI+s) (AID 1963883); further: nearly all actives have a fitted effect of over 35% in size
In short: as §1

[7] = Cellular viability qHTS for adrenocortical cancer (ACC) cell line SW-13 (AID 1963989); settings: SW-13 ACC cells viability, CellTiter-Glo, 48 h; activity (max response): stronger effect = lower value; further: nearly all actives have a fitted effect of over 65% in size;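 on activity (max response): cells grown in serum-free medium with ITS supplement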
In short: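 SW-13 cells in ITS-supplemented serum-free DMEM were plated overnight, then exposed for 48 h at 37C to compound titrations (up to 46 uM final). Viability was read by CellTiter-Glo luminescence; four-parameter logistic fits gave IC50 and efficacy.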

[8] = Cellular viability qHTS for adrenocortical cancer (ACC) cell line NCI-H295R (AID 1963990); further: nearly all actives have a fitted effect of over 60% in size
In short: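 Luminescent ATP read-out (CellTiter-Glo, 20 min RT) after 48 h drug exposure of NCI-H295R cells; a titration up to 46 uM final. Data normalized to doxorubicin (100% inhibition) and DMSO (0%); 4-parameter fit gives IC50, max response.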

[9] = Quantitative highthroughput screen to assess conditional lethalithy of SEM cells grown in Human Plasma-Like Medium with dialyzed fetal bovine serum (HPLM+ds) (AID 1963882); further: nearly all actives have a fitted effect of over 35% in size; on viability: series mostly up to about 46 µM
In short: as §1

[10] = Quantitative highthroughput screen to assess conditional lethalithy of SEM cells grown in RPMI1640 with dialyzed fetal bovine serum (RPMI+ds) (AID 1963884); further: nearly all actives have a fitted effect of over 35% in size; on viability: series mostly up to about 46 µM
In short: as §1

[11] = Quantitative highthroughput screen to assess conditional lethalithy of NOMO1 cells grown in Human Plasma-Like Medium with dialyzed fetal bovine serum (HPLM+ds) (AID 1963878); further: nearly all actives have a fitted effect of over 35% in size
In short: as §1
Potency means the concentration at half of the fitted maximal effect.

| SMILES | Potency [1] | Potency [2] | Potency [3] | Potency [4] | Potency [5] | Potency [6] | Potency [7] | Potency [8] | Potency [9] | Potency [10] | Potency [11] | activity (max response) [7] |
| --- | --- | --- | --- | --- | --- | --- | --- | --- | --- | --- | --- | --- |
| CN1CCC(=C2c3ccccc3C=Cc3ccccc32)CC1 | inactive | inactive | inactive | inactive | inactive | inactive | 25.1 µM (active) | 3.98 µM (active) |  |  |  |  |
| CCN1CCCC1CNC(=O)c1cc(S(N)(=O)=O)ccc1OC (stereo not drawn) | inactive | inactive | inactive | inactive | inactive |  |  |  |  |  |  |  |
| O=C1C(CCC(O)c2ccc(F)cc2)C(c2ccc(O)cc2)N1c1ccc(F)cc1 (stereo not drawn) | inactive | inactive | inactive | inactive | inactive |  |  |  | inactive | inactive |  |  |
| COc1cc(N2CCN(C)CC2)ccc1Nc1nc(N)c(C(=O)c2c(Cl)cccc2Cl)s1 | inactive | inactive |  |  |  | 20.9 µM (active) |  |  |  | 20.9 µM (active) | inactive |  |
| O=c1c(-c2ccc(O)cc2)coc2cc(O)ccc12 | inactive | inactive | inactive | inactive | inactive | inactive |  |  | inactive | inactive |  | -14.3% |
| CC1COC2(CCN(c3nc(=O)c4cc(C(F)(F)F)cc([N+](=O)[O-])c4s3)CC2)O1 (stereo not drawn) | inactive | inactive |  |  |  |  |  | inactive |  |  | inactive |  |
| C1=CCOCc2cc(ccc2OCCN2CCCC2)Nc2nccc(n2)-c2cccc(c2)OCC1 | 7.43 µM (active) | 6.62 µM (active) | 10.5 µM (active) | 13.2 µM (active) | 13.2 µM (active) | 4.18 µM (active) |  |  | 3.32 µM (active) | 4.18 µM (active) |  |  |
| CC(=O)N1CCN(c2ccc(OCc3nn(C)c(C)c3-c3cccc4c(CCCOc5cc(C)c(Cl)c(C)c5)c(C(=O)O)n(Cc5cccnc5)c34)cc2)CC1 | inactive | inactive |  |  |  | 18.7 µM (active) |  |  |  | 20.9 µM (active) |  |  |
| CCCCN(CCCC)CC(O)c1cc(Cl)cc2c1-c1ccc(Cl)cc1C2=Cc1ccc(Cl)cc1 (stereo not drawn) | inactive |  | inactive | inactive | inactive | inactive |  |  | inactive | inactive | inactive |  |
| O=C(NCc1ccccc1)[C@H](Cc1ccccc1)NC(=O)[C@@H]1O[C@@H]1C(=O)NCCc1ccc(O)cc1 | inactive |  | inactive | inactive | inactive |  |  |  | inactive |  | inactive |  |
| CN(CC=CC#CC(C)(C)C)Cc1cccc2ccccc12 | inactive |  | inactive | inactive | inactive | inactive |  |  | inactive | inactive | inactive |  |
| N#CC(c1ccnc(NCCc2cccnc2)n1)c1nc2ccccc2s1 (stereo not drawn) | inactive |  | inactive | inactive | inactive | inactive |  |  | inactive | inactive | inactive |  |
| O=C(NNC(=O)c1ccc(CNS(=O)(=O)c2ccc(F)c(Cl)c2)cc1)c1ccccc1 | inactive |  | inactive | inactive | inactive | inactive |  |  | inactive |  | inactive |  |
| O=C1CN2Cc3c(ccc(Cl)c3Cl)N=C2N1 | inactive | inactive |  |  |  |  |  | inactive | inactive |  |  | 2.15% |
| Cn1cc(-c2cnn3c(N)c(Br)c([C@H]4CCCNC4)nc23)cn1 | 2.09 µM (active) |  | 2.96 µM (active) | 2.64 µM (active) | 2.64 µM (active) | 2.35 µM (active) |  |  | 0.935 µM (active) | 1.05 µM (active) | 1.32 µM (active) |  |
| CCC(C)(C)c1ccc(CC(C)CN2C[C@@H](C)O[C@@H](C)C2)cc1 (stereo partly drawn) | inactive |  | inactive | inactive | inactive | inactive |  | 18.4 µM (active) | inactive |  | inactive |  |
| CC(=CC(=O)Nc1ccccc1C(=O)O)c1ccc2ccccc2c1 | inactive |  | inactive | inactive | inactive | 23.5 µM (active) |  |  |  |  | inactive |  |
| OC[C@H]1O[C@@H](O[C@H]2[C@@H](O)[C@@](O)(CO)O[C@@H]2CO)[C@H](O)[C@@H](O)[C@@H]1O | inactive | inactive |  |  |  | inactive |  |  |  | inactive |  |  |
| COC(=O)C1=C(C)NC(C)=C(C(=O)OC(C)C)C1c1cccc2nonc12 (stereo not drawn) | inactive |  | inactive | inactive | inactive | inactive |  |  | inactive | inactive | inactive | 6.25% |
| CC(COc1ccccc1)N(CCCl)Cc1ccccc1 (stereo not drawn) | 0.166 µM (active) |  | 2.35 µM (active) | 2.96 µM (active) | 2.64 µM (active) | inactive |  | inactive |  | inactive | 0.209 µM (active) | -3.42% |
| O=S(=O)(c1cccc2cnccc12)N1CCCNCC1 | inactive | inactive |  |  | inactive |  |  | inactive | inactive | inactive |  | 2.02% and -0.384% |
